SMILES strings stand for the structures. Compounds without any hit were thinned out: in the full panel of roughly 79,000, 15% have a hit. A number with no mark means an inactive call. Calls of active or inactive are those of the source. Cut-off read from the data, not from the text of the source: active = growth inhibition above about 70%; inactive = the rest.

This experiment is described as follows: NCI Yeast Anticancer Drug Screen. Data for the mlh1 rad18 strain (AID 175). The note with it: S. cerevisiae mlh1 rad18 strain growth inhibition; at 50.0 µM (retest, dose inferred, filed as 5.0); hits give high values. In outline: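 Inhibition values reflect reduced growth of mutant yeast versus vehicle-treated controls following compound exposure; the mutations affect DNA damage repair.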
`CCCCCCCCCCS(=O)(=O)Nc1ccc(C(=O)NN)cc1`: the growth inhibition was 87% (active).

As for `ON(C(=Nc1ccc(Cl)cc1)c1ccccc1)c1ccccc1`, the growth inhibition was 99% (active).

`Cc1ccc(-c2c(N)[n+]([O-])c3ccccc3[n+]2[O-])cc1`: the growth inhibition is 99% (active).

Turning to `NC(=O)C12OC3CC(CC(C3)O1)O2`, the growth inhibition is -22%.

Consider `C=C(C)[P+](C)(c1ccccc1)c1ccccc1`, for which the growth inhibition is 4%.

As to `CCC(C)SC1SCC2C(=O)N(C)C3(CC3C)C(=O)OCC(NC(=O)c3nc4ccccc4cc3O)C(=O)NC(C)C(=O)N(C)C1C(=O)N(C)C1(CC1C)C(=O)OCC(NC(=O)c1nc3ccccc3cc1O)C(=O)NC(C)C(=O)N2C` (stereo not given), the growth inhibition is 84% (active).

`COc1ccc2ccc(=O)oc2c1CC=C(C)C`: the growth inhibition is 98% (active).

On to `O=c1ccn(C2OC(COC(c3ccccc3)(c3ccccc3)c3ccccc3)C(O)C2O)c(=O)[nH]1` (stereo not given), for which the growth inhibition was 98% (active).

For `O=C1C(=O)C(Cc2ccccc2)(c2ccccc2)C(=O)N1c1ccccc1` (stereo not given), the growth inhibition was 62%.

Take `CCC(O)C(O)(c1ccccc1)c1nc2ccccc2s1` (stereo not given): the growth inhibition is 15%.

Turning to `c1ccc(-n2ncc3ccc4cccn4c32)cc1`, the growth inhibition was 40%.

Consider `O=C(c1ccc([N+](=O)[O-])cc1)C(Br)C(Br)c1ccnc2ccccc12` (stereo not given), for which the growth inhibition was 95% (active).

Take `[Cl][Sn]1([Cl])[CH2]CC[CH2][Sn]([Cl])([Cl])[CH2]CC[CH2][Sn]([Cl])([Cl])[CH2]CC[CH2][Sn]([Cl])([Cl])[CH2]CC[CH2]1`: the growth inhibition is 83% (active).

Take `Nc1ccc(O)c(=O)cc1`: the growth inhibition is 15%.

As to `CC(C)c1cc(C(=O)[O-])c(O)c(C(C)C)c1.CC(C)c1cc(C(=O)[O-])c(O)c(C(C)C)c1.CC(C)c1cc(C(=O)[O-])c(O)c(C(C)C)c1.CC(C)c1cc(C(=O)[O-])c(O)c(C(C)C)c1.CC(C)c1cc(C(=O)[O-])c(O)c(C(C)C)c1.CC(C)c1cc(C(=O)[O-])c(O)c(C(C)C)c1.[Cu+2].[Mn+2].[Mn+2]`, the growth inhibition is 66%.

As to `CC1=C(C(=O)Nc2cccc(C(F)(F)F)c2)C(c2ccccc2F)C(C(=O)Nc2cccc(C(F)(F)F)c2)=C(C)N1`, the growth inhibition was 47%.

Turning to `O=C(c1ccccc1)C(C(=O)c1ccccc1)c1ccc2ccccc2n1`, the growth inhibition was -3%.

As for `NC(=S)N1N=C2c3ccccc3CC[C@H]2[C@@H]1c1cccs1`, the growth inhibition is 68%.

As to `O=CC(O)CN1CCCC1` (stereo not given), the growth inhibition was 16%.

Regarding `CCCCCN(CCCCC)CC(C)(C)C(O)c1ccc(OC)c2ccccc12` (stereo not given), the growth inhibition is 57%.

Take `CSC(=S)n1nc(-c2cccs2)c(N=Nc2ccccc2)c1C(F)(F)F`: the growth inhibition is 95% (active).

For `CC(O)C1CCCC[N+]1(C)C` (stereo not given), the growth inhibition is -3%.

Take `CCCCCCCCCCCC(=O)N(CCOC(=O)c1ccco1)CCOC(=O)c1ccco1`: the growth inhibition was 97% (active).

Regarding `CCOC(=O)NC(=S)Nc1ccsc1`, the growth inhibition was 0%.

Take `O=C(O)c1ccc(C(O)(c2ccccc2)c2ccccc2)cc1`: the growth inhibition is 93% (active).

For `N#CSCCSCc1ccc(Cl)cc1`, the growth inhibition is 99% (active).

In the case of `CN(/N=C\c1ccc(Cl)cc1)C(c1ccc(Cl)cc1)N(C)/N=C/c1ccc(Cl)cc1` (stereo not given), the growth inhibition was 85% (active).

For the compound `CC(C)(C)[Si](C)(C)OCC1OC(n2cc(I)c(N)nc2=O)C(O[Si](C)(C)C(C)(C)C)C1O[Si](C)(C)C(C)(C)C` (stereo not given), the growth inhibition is 94% (active).

As to `O=C1C(=O)c2cc(Br)cc([N+](=O)[O-])c2-c2ccc(Br)cc21`, the growth inhibition was 97% (active).

In the case of `C(=NCCc1ccccc1)c1ccccc1B1OB(c2ccccc2C=NCCc2ccccc2)OB(c2ccccc2C=NCCc2ccccc2)O1`, the growth inhibition is 99% (active).

As for `O=[N+]([O-])c1ccc(-c2ccccc2Cl)c([N+](=O)[O-])c1`, the growth inhibition was 97% (active).

`CC12CCC(=O)C=C1CCC1C2CCC2(C)C(c3cnc[nH]3)CCC12` (stereo not given): the growth inhibition is 70% (active).

For the compound `COc1cccc(C2CC(C)(O)Oc3cc4c(cc32)OCO4)c1` (stereo not given), the growth inhibition is 38%.

Consider `N/C(=N\N=C\c1cc(I)cc(I)c1O)NO`, for which the growth inhibition was 99% (active).

On to `Cc1ccc2nn(-c3ccc(O)cc3)nc2c1`, for which the growth inhibition is 50%.

Take `COC(=O)C1=C(NC(=O)Nc2ccc(Cl)cc2)OC(C)(C)C1c1ccc(Cl)cc1` (stereo not given): the growth inhibition is 89% (active).

On to `CCCC/C=C\CCCCCCCCCC1=C(O)C(=O)C=C(OC)C1=O`, for which the growth inhibition was 87% (active).

As for `Cc1nn(C(=O)c2ccccc2O)c2c1C(c1ccco1)SC(N)=N2` (stereo not given), the growth inhibition is 86% (active).

`CC1=C(CO)C(=O)O[C@@H]([C@@H](C)[C@H]2CC[C@H]3[C@@H]4C[C@@H](O)C5=CC=CC(=O)[C@]5(C)[C@H]4CC[C@]23C)C1`: the growth inhibition is 36%.

For the compound `O=C(CNC(=O)Nc1ccc(NC(=O)NCC(=O)Nc2ccc(C3=NCCN3)cc2)cc1)Nc1ccc(C2=NCCN2)cc1`, the growth inhibition was 20%.
